Assay [1] has as its target T1, Aspartate--tRNA(Asp/Asn) ligase (Mycobacterium tuberculosis (strain ATCC 25618 / H37Rv)) (UniProt P9WFW3). Note: in the data most compounds retested in dose-response had high values.
T1 sequence (whole entry): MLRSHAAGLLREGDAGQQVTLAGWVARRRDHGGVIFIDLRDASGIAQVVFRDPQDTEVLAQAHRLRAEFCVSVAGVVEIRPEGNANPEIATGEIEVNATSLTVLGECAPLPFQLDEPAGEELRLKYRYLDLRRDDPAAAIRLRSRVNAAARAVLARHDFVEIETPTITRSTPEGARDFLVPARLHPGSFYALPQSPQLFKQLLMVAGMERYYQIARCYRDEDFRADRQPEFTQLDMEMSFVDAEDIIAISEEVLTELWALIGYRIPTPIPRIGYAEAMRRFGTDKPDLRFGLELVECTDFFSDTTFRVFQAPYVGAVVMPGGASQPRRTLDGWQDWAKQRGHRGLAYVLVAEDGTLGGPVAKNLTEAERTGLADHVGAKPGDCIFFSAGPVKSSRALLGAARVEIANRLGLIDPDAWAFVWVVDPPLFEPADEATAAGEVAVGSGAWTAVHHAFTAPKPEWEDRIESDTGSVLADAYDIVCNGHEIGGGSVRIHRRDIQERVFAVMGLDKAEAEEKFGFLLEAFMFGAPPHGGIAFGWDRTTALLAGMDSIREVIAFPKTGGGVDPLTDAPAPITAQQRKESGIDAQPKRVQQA
The assay is described as follows: Assay for Asp RNA synthetase-1 from Mycobacterium tuberculosis. In kind it is functional. The settings on record: 30 µM. More on the design: scale not given: direction of the effect not stated beside the values.

Assay [2] concerns the target Shiga toxin 2 (Escherichia coli O157:H7) (UniProt P09385+P09386). The assay is described as follows: E. coli 0.157:H7 Shiga Toxin SOP - stx2 screening assay. It is filed as functional. Also on record: scale not given: direction of the effect not stated beside the values. The settings on record: 30 µM.

As for `COc1cccn(CC(=O)N(C)Cc2ccoc2)c1=O`, the Percent Effect in assay [1] is -1.64%; in assay [2], 5.29%.
The like results for `O=C(c1ccccn1)N1CCn2cnc(COCC3CC3)c2C1` were, in that order, 1.82% and -5.26%.
The like results for `COC1CCN(C(=O)Cc2csc(-c3ncccn3)n2)CC1` were, in that order, -5.19% and 12.8%.
With `CC(C)CN1CCC(NC(=O)c2ccc(F)cc2I)CC1`, the Percent Effect in assay [1] is -2.95%; in assay [2] it was -20.7%.
The like results for `CCc1noc(CNc2ccc(F)cc2OCC2CC2)n1` were, in that order, 1.97% and 0.5%.
Taken in the same sequence, the figures for `CCOC(=O)c1c(NC(=O)CN2CCN(C(C)=O)CC2)sc2c1CCC2` were -3.95% and 16.4%.
Consider `O=C(c1cccs1)N1CCC(O)(CN2CCc3ccccc3C2)C1` (stereo unspecified), for which the results for the Percent Effect in assay [1] and in assay [2] were -5.2% and -25.3%, respectively.
The like results for `Cc1ccccc1CC(=O)N(C)C1CCCC1` were, in that order, -6.33% and -21%.
With `Cc1ccccc1CSc1nc(N)cc(N2CC[C@@H](O)C2)n1`, the Percent Effect in assay [1] is 0.861%; in assay [2] it was 5.97%.
Taken in the same sequence, the figures for `Cc1cc(C)n(CC2CN(Cc3nc(-c4ccoc4)no3)CCO2)n1` (stereo unspecified) were 5.71% and 28.8%.
As for `CCC(=O)N1CCC2(COCc3c(C)nc(N(C)C)nc32)C1` (stereo unspecified), the Percent Effect in assay [1] is 6.18%; in assay [2] it was -30.5%.
Take `COc1cc(OC)c(C2Nc3cc(Cl)ccc3C3=NCCN32)cc1OC` (stereo unspecified): the Percent Effect is -6.02% in assay [1] and -48.2% in assay [2].
Taken in the same sequence, the figures for `COCCNC(=O)C[C@@H]1COC[C@H]2CN(C(=O)c3cnccn3)C[C@@H]12` were -8.37% and -20.7%.
For `COc1ccc(C)cc1CN1CCCC1Cn1nc(C)nc1C` (stereo unspecified), the Percent Effect in assay [1] was -7.82%; in assay [2] it was -25.1%.
Take `CNC(=O)C1CCN(C(=O)c2ccn(-c3ccc(F)cc3)n2)CC1`: the Percent Effect was found to be 3.5% in assay [1] and 7.26% in assay [2].
As to `Cc1ccc(-c2nc(CNCC3CN(C)CCO3)cs2)o1` (stereo unspecified), the Percent Effect in assay [1] is 1.27%; in assay [2], -23.7%.
Taken in the same sequence, the figures for `COc1nc(C)cc(C)c1CNC(=O)N(C)Cc1cnn(C)c1` were 4.2% and 6.51%.
Taken in the same sequence, the figures for `COC(=O)c1sccc1S(=O)(=O)NCC1(O)CCOc2ccccc21` (stereo unspecified) were -2.1% and 6.1%.
For `CCOc1cc(F)ccc1NS(=O)(=O)c1cc(C)c(C(=O)O)s1`, the Percent Effect in assay [1] is 1.85%; in assay [2], -9.96%.
With `Cc1cnn(CC2CN(CC(=O)NCCc3cccs3)CCO2)c1` (stereo unspecified), the Percent Effect in assay [1] was -11.2%; in assay [2], 6.55%.
Regarding `Cc1nn(C)c2c(NCc3ccccc3F)nc(C3CC3)nc12`, the Percent Effect in assay [1] was 12.5%; in assay [2] it was -20.5%.
Taken in the same sequence, the figures for `Cc1occc1C(=O)N1CCC[C@]2(C[C@@H](OCc3ccncc3)CO2)C1` were 6.93% and -29.1%.
Taken in the same sequence, the figures for `CCC1=N[C@@]2(CC[C@@H]3CN(Cc4ccc(Cl)cc4)C[C@@H]32)C(=O)N1` were 0.626% and 3.7%.
Regarding `CCC(=O)N1Cc2nccn2CC(CN(C)Cc2cccnc2)C1` (stereo unspecified), the Percent Effect in assay [1] is 7.49%; in assay [2] it was -5.95%.
For the compound `Cc1ccc2c(c1)c(CNC(=O)C1CC(=O)N(C3CCCC3)C1)nn2C` (stereo unspecified), the Percent Effect in assay [1] is 4.05%; in assay [2] it was -18%.
`Cc1cc(-c2cnn(CCNC(=O)C3CC3)c2C2CC2)on1`: the Percent Effect was determined as 0.838% in assay [1] and 64.1% in assay [2].
In the case of `Cn1cc(C(=O)NCC2CCN(C(=O)NCC(F)(F)F)CC2)cn1`, the Percent Effect in assay [1] was 2.43%; in assay [2], -39.4%.
The like results for `Cc1noc(C)c1-c1cccc(CC2CCN(C(=O)c3cc[nH]n3)C2)n1` (stereo unspecified) were, in that order, -1.22% and 4.37%.
For the compound `Cn1cc(C(=O)NC[C@@H]2OC[C@H]3CN(S(C)(=O)=O)CC[C@H]32)cn1`, the Percent Effect in assay [1] is 0.41%; in assay [2], -26.8%.
For the compound `COCCn1cc2c(n1)C(CNCc1ccco1)OCC2` (stereo unspecified), the Percent Effect in assay [1] was 3%; in assay [2], -35.6%.
The like results for `Cn1cc(N2CCC3(CCN(S(=O)(=O)C4CC4)C3)C2=O)cn1` (stereo unspecified) were, in that order, -3.64% and -21.1%.
The like results for `Cc1ncnc2c1CCN(c1cc(C(F)(F)F)ncn1)CC2` were, in that order, 3.84% and 6.49%.
Take `O=C(Cc1cccc(F)c1)N1CCCCC1c1ccn2ccnc2n1` (stereo unspecified): the Percent Effect in assay [1] is -2.63%; in assay [2], -7.82%.
As for `CCCc1nc(C)c(C(=O)NS(=O)(=O)c2ccc(C#N)cc2)s1`, the Percent Effect worked out at 0.836% in assay [1] and 8.1% in assay [2].
Taken in the same sequence, the figures for `CCc1nc(CN2CCCN(C(=O)COCC3CC3)CC2)cs1` were -3.19% and -49.1%.
Consider `CC1COCCN1Cc1nc(-c2cccc(Br)c2)no1` (stereo unspecified), for which the Percent Effect in assay [1] was determined as 4.5%; in assay [2] it was 32%.
Taken in the same sequence, the figures for `COCCN1CCN(Cc2ccc(F)c(C)c2)[C@H]2CS(=O)(=O)C[C@H]21` were -3.12% and -5.44%.
On to `CCc1csc(C2CCCN(C(=O)c3c[nH]c(C)n3)C2)n1` (stereo unspecified), for which the Percent Effect in assay [1] is -0.0911%; in assay [2], -10.2%.
The like results for `COc1ccc(F)cc1CN1CCCC(c2cc(C(N)=O)[nH]n2)C1` (stereo unspecified) were, in that order, -5.13% and 1.05%.
Regarding `O=C(NCC(O)c1ccccc1Cl)c1cccc(-n2cnnn2)c1` (stereo unspecified), the Percent Effect in assay [1] was 7.85%; in assay [2], 2.65%.
`Cc1ccc(NC(=O)c2cc(S(=O)(=O)N3CCCCC3)c[nH]2)cc1F`: the Percent Effect in assay [1] is 1.97%; in assay [2] it was 17.8%.
The like results for `Cc1nc(C)n(CC2CCCCN2CC(=O)Nc2ccncc2)n1` (stereo unspecified) were, in that order, -1.82% and -16.8%.
Taken in the same sequence, the figures for `CCOc1ccc(Cl)c(C(=O)N(C)C)n1` were -0.544% and -62.5%.

(Values after ChEMBL document CHEMBL3988442, “University of Dundee, Small-Polar-MMV Screening Library” (2021).)
